# Calls of active or inactive are those of the source.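 How the source made its calls, unless noted: active means inhibition above 54%, about 3 SD of non-fluorescent compounds; inactive means the rest.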
# How the values were obtained:
# [1] = inhibitors of CD8+ T cell-vesicle binding, pilot screen, LFA-1/ICAM-1 modulator project, MLPCN validation set, flow cytometry (AID 2523;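 active means response below a set limit, under 55% cells CD8-positive and vesicle-bound, and CD8 cells' 90th-percentile brightness under 279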;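 on vesicle binding response: mean PE anti-B7-1 fluorescence of CD8+ cells relative to row control; 100% = QL9-loaded vesicles with DMSO vehicle in the same plate row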); settings: 2C mouse CD8+ T cells, at 7 µM, stronger effect = lower value; double positive events: measured here: CD8+/vesicle+ event percentage
# [2] = biological target: Integrin beta-1 (Homo sapiens) + Integrin alpha-4 (Homo sapiens) (UniProt P13612+P05556); experiment: inhibition of HUTS-21 binding to VLA-4, pilot screen, VLA-4 allosteric modulator project, U937 cells, HUTS-21 mAb, flow cytometry, validation set (AID 2674;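 active means inhibition above 50%, about 3 SD of the validation set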;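 further: antibody binding induced by the VLA-4 ligand LDV present at three times its Kd; 0% = LDV ligand with antibody and no compound and 100% = antibody without LDV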); settings: HUTS-21 LIBS mAb binding, at 6.7 µM, stronger effect = higher value, binding induced by LDV ligand
# Chain of Integrin beta-1 (Homo sapiens) + Integrin alpha-4 (Homo sapiens) (P05556 whole entry, looked up): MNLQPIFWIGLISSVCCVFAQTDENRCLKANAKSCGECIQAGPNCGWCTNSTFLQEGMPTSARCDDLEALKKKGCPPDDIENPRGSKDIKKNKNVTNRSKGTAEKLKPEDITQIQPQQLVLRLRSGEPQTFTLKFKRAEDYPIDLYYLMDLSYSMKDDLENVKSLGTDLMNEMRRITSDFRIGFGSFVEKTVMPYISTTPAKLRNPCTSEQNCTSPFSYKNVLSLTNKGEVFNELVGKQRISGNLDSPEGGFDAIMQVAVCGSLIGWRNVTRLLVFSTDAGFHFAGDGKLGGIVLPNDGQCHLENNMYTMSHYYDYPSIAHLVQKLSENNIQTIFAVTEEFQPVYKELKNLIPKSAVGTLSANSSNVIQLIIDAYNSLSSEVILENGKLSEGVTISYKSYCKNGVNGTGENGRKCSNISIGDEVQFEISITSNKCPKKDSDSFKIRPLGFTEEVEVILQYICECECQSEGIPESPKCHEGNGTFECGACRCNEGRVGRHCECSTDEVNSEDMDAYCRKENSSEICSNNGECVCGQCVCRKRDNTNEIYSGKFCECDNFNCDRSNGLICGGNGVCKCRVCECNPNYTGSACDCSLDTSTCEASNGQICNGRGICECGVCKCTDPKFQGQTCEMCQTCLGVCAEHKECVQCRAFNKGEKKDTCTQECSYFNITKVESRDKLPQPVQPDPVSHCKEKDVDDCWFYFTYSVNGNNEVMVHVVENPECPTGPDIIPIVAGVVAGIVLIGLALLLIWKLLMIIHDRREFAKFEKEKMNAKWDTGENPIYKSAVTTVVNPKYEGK
# Chain of Integrin beta-1 (Homo sapiens) + Integrin alpha-4 (Homo sapiens) (P13612 whole entry, looked up): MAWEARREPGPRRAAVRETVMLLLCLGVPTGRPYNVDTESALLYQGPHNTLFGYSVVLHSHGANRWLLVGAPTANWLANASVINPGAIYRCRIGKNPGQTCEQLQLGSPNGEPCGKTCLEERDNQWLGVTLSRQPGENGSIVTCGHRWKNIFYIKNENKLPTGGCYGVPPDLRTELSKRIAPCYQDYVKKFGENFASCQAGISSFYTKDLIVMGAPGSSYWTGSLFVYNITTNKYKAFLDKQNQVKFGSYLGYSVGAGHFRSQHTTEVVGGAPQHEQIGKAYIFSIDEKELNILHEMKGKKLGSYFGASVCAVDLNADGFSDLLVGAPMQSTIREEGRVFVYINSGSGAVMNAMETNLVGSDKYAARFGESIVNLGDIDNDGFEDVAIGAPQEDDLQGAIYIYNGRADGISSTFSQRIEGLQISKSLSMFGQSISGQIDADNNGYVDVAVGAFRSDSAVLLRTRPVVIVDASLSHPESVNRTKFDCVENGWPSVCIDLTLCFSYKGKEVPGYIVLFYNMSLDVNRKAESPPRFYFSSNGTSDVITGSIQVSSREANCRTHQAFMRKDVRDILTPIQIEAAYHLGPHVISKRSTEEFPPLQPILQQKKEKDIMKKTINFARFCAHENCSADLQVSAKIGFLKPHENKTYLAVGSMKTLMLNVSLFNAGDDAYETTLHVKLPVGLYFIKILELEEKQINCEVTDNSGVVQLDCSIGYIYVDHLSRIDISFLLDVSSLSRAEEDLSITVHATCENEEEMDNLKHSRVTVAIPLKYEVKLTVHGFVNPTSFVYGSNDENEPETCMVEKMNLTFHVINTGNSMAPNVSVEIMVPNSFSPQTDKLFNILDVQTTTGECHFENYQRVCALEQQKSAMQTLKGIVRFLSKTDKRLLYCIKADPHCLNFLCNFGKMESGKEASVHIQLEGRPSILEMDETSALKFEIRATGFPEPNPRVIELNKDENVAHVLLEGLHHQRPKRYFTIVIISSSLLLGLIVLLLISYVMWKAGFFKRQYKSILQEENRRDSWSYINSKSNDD
# [3] = superoxide lowering in aged yeast cells, pilot screen, validation compound set (AID 2706;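 active means superoxide response below 65% of plate, a cut near 3 SD across the whole screen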;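 further: yeast exposed to compound for one week at 30 degrees C before staining; 100% = mean of all compound wells on the same plate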); settings: S. cerevisiae aging, superoxide DHE fluorescence; at 10 µM, stronger effect = lower value
# [4] = biological target: Beta-adrenergic receptor kinase 1 (Homo sapiens) (UniProt P25098); experiment: GRK2 binders displacing RNA aptamer, biochemical, validation, human GRK2, bead flow cytometry (AID 488806;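 active means aptamer binding inhibition above 30%, about 3 SD of noise from non-fluorescent compounds; inactive means inhibition at or below 30%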); settings: bead-bound GRK2, FAM-aptamer displacement, at 10 µM, stronger effect = higher value
# Chain of Beta-adrenergic receptor kinase 1 (Homo sapiens) (P25098 whole entry, looked up, the tested form may be a part): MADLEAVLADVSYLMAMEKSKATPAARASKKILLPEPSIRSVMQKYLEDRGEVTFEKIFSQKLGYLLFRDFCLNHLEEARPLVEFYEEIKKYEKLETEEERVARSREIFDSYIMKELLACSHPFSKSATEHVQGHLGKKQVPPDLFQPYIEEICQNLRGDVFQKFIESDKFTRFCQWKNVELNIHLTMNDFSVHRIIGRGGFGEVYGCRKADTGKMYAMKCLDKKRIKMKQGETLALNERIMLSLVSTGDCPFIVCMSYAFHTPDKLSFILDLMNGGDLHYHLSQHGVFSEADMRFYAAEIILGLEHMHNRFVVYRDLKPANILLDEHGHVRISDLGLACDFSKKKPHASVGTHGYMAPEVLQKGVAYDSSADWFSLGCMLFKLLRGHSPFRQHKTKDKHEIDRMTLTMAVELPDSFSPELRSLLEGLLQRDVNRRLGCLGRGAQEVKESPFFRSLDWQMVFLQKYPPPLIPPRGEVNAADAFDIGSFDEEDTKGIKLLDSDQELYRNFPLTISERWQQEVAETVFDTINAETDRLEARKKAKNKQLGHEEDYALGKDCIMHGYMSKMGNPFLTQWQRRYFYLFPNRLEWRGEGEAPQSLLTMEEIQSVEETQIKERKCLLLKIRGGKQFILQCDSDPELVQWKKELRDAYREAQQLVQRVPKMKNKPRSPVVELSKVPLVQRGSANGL
# [5] = biological target: AP-2 complex subunit beta (Homo sapiens) (UniProt P63010); experiment: inhibitors of arrestin peptide binding to AP2, pilot screen, biochemical, validation set, GST-AP2 beads, flow cytometry (AID 504541); settings: FITC arrestin peptide, at 10 µM, stronger effect = higher value, AP2 beta2 appendage fragment, R879A mutant;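 further: AP2 carries R879A mutation and is captured from E. coli lysate; bead-bound FITC arrestin peptide fluorescence measuring arrestin peptide binding to AP2; 0% = DMSO wells and 100% = excess unlabeled arrestin peptide control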
# Chain of AP-2 complex subunit beta (Homo sapiens) (P63010 whole entry, looked up, the tested form may be a part, one chain of several): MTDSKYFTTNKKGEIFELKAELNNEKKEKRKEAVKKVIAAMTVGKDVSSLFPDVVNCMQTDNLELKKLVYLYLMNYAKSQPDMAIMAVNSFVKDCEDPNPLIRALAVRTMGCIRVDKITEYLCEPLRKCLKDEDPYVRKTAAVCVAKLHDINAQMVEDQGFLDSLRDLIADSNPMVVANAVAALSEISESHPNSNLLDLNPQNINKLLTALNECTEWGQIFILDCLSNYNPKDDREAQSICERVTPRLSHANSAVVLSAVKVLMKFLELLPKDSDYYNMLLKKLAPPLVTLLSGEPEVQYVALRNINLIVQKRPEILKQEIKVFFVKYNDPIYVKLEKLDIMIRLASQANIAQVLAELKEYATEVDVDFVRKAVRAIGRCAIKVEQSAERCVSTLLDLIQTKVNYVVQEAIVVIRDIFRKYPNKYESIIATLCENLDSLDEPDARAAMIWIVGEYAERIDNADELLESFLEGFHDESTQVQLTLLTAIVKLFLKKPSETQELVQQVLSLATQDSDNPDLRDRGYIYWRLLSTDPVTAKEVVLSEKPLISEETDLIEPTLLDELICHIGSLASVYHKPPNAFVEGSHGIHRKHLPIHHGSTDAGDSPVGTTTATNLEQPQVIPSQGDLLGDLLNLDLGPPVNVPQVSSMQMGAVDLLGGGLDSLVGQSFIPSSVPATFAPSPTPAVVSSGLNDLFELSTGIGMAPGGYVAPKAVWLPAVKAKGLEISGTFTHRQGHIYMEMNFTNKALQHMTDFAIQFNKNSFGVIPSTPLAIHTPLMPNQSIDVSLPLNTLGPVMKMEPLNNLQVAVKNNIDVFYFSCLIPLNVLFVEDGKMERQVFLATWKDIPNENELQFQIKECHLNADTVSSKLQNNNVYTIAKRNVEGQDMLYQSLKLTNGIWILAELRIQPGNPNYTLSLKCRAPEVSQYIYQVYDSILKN
# [6] = yeast V-ATPase proton transport modulators, S. cerevisiae, pHLuorin, HTS validation (AID 504600; in the data active means response above about 15%;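 further: plate controls were DMSO for no effect and reference compound for full effect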); settings: S. cerevisiae pHLuorin cytosolic pH, at 10 µM, stronger effect = higher value
# [7] = system: anti-desmoglein-3 scFv antibody binding to human DSG3; experiment: inhibitors of anti-DSG3 scFv binding to DSG3, pilot screen, biochemical, validation compound set, bead-based, flow cytometry (AID 588368;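 active means binding below the plate cutoff, the plate median minus 3 SD, with a reading above zero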;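 further: signal is the median channel fluorescence of bead-bound GFP antibody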); settings: Protein G beads, DSG3-Fc, scFv-GFP binding, at 10 µM, stronger effect = lower value
# [8] = inhibitors of fungal efflux pumps CDR1, CDR2, MDR1, pilot screen, validation compound set, multiplex, phenotypic (AID 588506;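 active means efflux inhibition above 0.42, the validation set average plus 4 SD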;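 further: Nile Red retained in cells so higher fluorescence means more efflux inhibition; 0 = negative control wells and 1 = enniatin B 25 µM full block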); settings: S. cerevisiae pump-expressing triplex, Nile Red efflux flow cytometry; at 10 µM; stronger effect = higher value; the pumps come from Candida albicans
# [9] = biological target: ATP-binding cassette sub-family B member 6 (Homo sapiens) (UniProt Q9NP58); experiment: ABCB6 transporter inhibitors, pilot screen, K562-ABCB6 cells, flow cytometry, validation set (AID 588550;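 active means inhibition above the screen-wide mean plus 3 SD, about 51%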;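 further: 0% = DMSO wells and 100% = benzethonium chloride 70 µM positive control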); settings: K562-ABCB6 porphyrin accumulation, 1 h, at 10 µM, stronger effect = higher value
# Chain of ATP-binding cassette sub-family B member 6 (Homo sapiens) (Q9NP58 whole entry, looked up): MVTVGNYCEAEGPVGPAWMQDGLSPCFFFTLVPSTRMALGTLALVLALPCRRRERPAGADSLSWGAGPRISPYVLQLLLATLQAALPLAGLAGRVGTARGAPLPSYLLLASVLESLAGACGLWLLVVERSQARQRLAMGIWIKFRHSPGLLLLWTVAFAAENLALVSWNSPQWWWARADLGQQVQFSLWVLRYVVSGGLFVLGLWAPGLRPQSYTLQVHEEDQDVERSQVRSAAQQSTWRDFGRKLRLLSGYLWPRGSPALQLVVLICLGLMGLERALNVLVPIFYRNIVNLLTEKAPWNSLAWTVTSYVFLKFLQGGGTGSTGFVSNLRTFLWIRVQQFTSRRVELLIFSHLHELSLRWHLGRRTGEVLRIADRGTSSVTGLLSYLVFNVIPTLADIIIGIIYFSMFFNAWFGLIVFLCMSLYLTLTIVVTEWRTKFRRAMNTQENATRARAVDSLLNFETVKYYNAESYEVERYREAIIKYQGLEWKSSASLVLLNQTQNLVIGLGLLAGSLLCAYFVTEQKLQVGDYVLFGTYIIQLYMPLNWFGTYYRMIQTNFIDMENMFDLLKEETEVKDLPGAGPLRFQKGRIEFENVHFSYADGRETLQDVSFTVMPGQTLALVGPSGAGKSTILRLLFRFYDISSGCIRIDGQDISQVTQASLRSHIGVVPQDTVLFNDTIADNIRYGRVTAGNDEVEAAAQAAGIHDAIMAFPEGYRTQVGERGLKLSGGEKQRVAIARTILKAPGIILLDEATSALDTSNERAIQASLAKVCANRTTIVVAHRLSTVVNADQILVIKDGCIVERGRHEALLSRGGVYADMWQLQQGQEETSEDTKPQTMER
# [10] = promoters of myeloid differentiation in arrested cells, primary screen, cell-based, GFP/MAC1 double positive, flow cytometry, validation set (AID 588685;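 active means differentiation response of at least 50%, scaled between solvent and reference control, from cells with both markers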;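 further: compound exposure lasts four days before antibody staining and flow analysis; 0% = DMSO wells and 100% = 5 µM fulvestrant positive control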); settings: ER-HoxA9 marrow cells, stronger effect = higher value, normalized: vehicle 0, fulvestrant 100
# [11] = biological target: Beta-2 adrenergic receptor (Homo sapiens) (UniProt P07550); experiment: beta2AR agonists driving receptor internalization, pilot screen, cell-based, FAP fluorogen, flow cytometry, validation set (AID 504459;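 active means percent response above 42, roughly 3 SD of non-fluorescent test compounds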;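 further: agonist-driven loss of surface beta2AR via internalization measured by FAP dye flow cytometry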); settings: Am2.2-beta2AR cells, FAP surface receptor flow cytometry; at 10 µM; stronger effect = higher value
# Chain of Beta-2 adrenergic receptor (Homo sapiens) (P07550 whole entry, looked up): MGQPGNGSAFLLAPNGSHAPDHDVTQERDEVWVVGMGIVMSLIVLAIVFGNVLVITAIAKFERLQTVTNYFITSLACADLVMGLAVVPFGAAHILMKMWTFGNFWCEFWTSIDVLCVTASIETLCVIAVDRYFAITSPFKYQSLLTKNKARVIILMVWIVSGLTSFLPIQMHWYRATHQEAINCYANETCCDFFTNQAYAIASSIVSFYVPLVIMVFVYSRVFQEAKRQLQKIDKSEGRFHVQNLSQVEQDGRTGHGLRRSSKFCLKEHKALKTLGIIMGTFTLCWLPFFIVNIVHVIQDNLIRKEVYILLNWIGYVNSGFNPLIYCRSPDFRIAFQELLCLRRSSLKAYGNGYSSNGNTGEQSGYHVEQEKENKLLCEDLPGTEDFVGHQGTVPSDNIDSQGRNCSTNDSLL
compound,measurement,setting,value
Cc1ccc2[nH]c3c(=O)n(CCCN4CCN(C)CC4)cnc3c2c1,double positive events,[1],60.7%
same,vesicle binding response,[1],195% (inactive)
same,inhibition,[2],7.22% (inactive)
same,superoxide response (% of plate),[3],99.9% (inactive)
same,aptamer binding inhibition,[4],4% (inactive)
same,inhibition,[5],24.8% (inactive)
same,response,[6],-6.94% (inactive)
same,binding (% of control),[7],99.3% (inactive)
same,efflux inhibition (fraction of control),[8],-0.2 (inactive)
same,inhibition,[9],12% (inactive)
same,differentiation response,[10],30.5% (inactive)
CC(=O)c1c(C)[nH]c(C(=O)OCc2ccccc2)c1C,double positive events,[1],60.2%
same,vesicle binding response,[1],120% (inactive)
same,inhibition,[2],1.59% (inactive)
same,superoxide response (% of plate),[3],103% (inactive)
same,aptamer binding inhibition,[4],3% (inactive)
same,response,[11],-5.41% (inactive)
same,inhibition,[5],9.32% (inactive)
same,response,[6],0.36% (inactive)
same,binding (% of control),[7],103% (inactive)
same,efflux inhibition (fraction of control),[8],-0.25 (inactive)
same,inhibition,[9],1% (inactive)
same,differentiation response,[10],-13.3% (inactive)
Cc1cc(=O)oc(C)c1C(=O)NCCC(C)C,double positive events,[1],53.1%
same,vesicle binding response,[1],150% (inactive)
same,inhibition,[2],-1.17% (inactive)
same,superoxide response (% of plate),[3],87.3% (inactive)
same,aptamer binding inhibition,[4],0% (inactive)
same,inhibition,[5],-9.02% (inactive)
same,response,[6],7.71% (inactive)
same,binding (% of control),[7],102% (inactive)
same,efflux inhibition (fraction of control),[8],0.37 (inactive)
same,inhibition,[9],15% (inactive)
same,differentiation response,[10],32.1% (inactive)
CC[C@H](CO)NCCN[C@H](CC)CO,double positive events,[1],56.6%
same,vesicle binding response,[1],193% (inactive)
same,inhibition,[2],-2.11% (inactive)
same,superoxide response (% of plate),[3],112% (inactive)
same,aptamer binding inhibition,[4],-2% (inactive)
same,inhibition,[5],-14.5% (inactive)
same,response,[6],2.83% (inactive)
same,binding (% of control),[7],112% (inactive)
same,efflux inhibition (fraction of control),[8],0.06 (inactive)
same,inhibition,[9],12% (inactive)
same,differentiation response,[10],-19.6% (inactive)
CCNC(=O)c1sc2cc(C)ccc2c1Cl,double positive events,[1],60.2%
same,vesicle binding response,[1],294% (inactive)
same,inhibition,[2],-10.5% (inactive)
same,superoxide response (% of plate),[3],86.4% (inactive)
same,aptamer binding inhibition,[4],-2% (inactive)
same,inhibition,[5],-9.7% (inactive)
same,response,[6],0.2% (inactive)
same,binding (% of control),[7],99.5% (inactive)
same,efflux inhibition (fraction of control),[8],-0.16 (inactive)
same,inhibition,[9],5% (inactive)
same,differentiation response,[10],1.41% (inactive)
CC1(C)CC(=O)c2cc(O)ccc2O1,double positive events,[1],61%
same,vesicle binding response,[1],199% (inactive)
same,inhibition,[2],13.8% (inactive)
same,superoxide response (% of plate),[3],95.8% (inactive)
same,aptamer binding inhibition,[4],3% (inactive)
same,inhibition,[5],10.6% (inactive)
same,response,[6],-2.03% (inactive)
same,binding (% of control),[7],107% (inactive)
same,efflux inhibition (fraction of control),[8],-0.01 (inactive)
same,inhibition,[9],11% (inactive)
same,differentiation response,[10],-13.1% (inactive)
COc1ccc(C(=O)/C=C/c2cc(C(=O)O)cc3c2OCOC3)c(O)c1,double positive events,[1],54.5%
same,vesicle binding response,[1],202% (inactive)
same,inhibition,[2],-3.97% (inactive)
same,superoxide response (% of plate),[3],99.9% (inactive)
same,aptamer binding inhibition,[4],6% (inactive)
same,inhibition,[5],-2.5% (inactive)
same,response,[6],-6.09% (inactive)
same,binding (% of control),[7],95.7% (inactive)
same,efflux inhibition (fraction of control),[8],-0.43 (inactive)
same,inhibition,[9],0% (inactive)
same,differentiation response,[10],-1.82% (inactive)

# From PubChem BioAssay
